Rows were chosen to be rich in hits. Some 3.9% of all compounds tested hit in one or more screens of this group.
Mtb FBA inh – Mtb fructose-bisphosphate aldolase inhibition; hit rate 2.3% among 360,000; purified M. tuberculosis FBA, fluorescence read-out; P9WQA3; inhibition, % at 1 µM; in the data active = inhibition above about 27%;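 also: 0% = vehicle and 100% = reference inhibitor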
Target sequence (P9WQA3 whole entry, looked up): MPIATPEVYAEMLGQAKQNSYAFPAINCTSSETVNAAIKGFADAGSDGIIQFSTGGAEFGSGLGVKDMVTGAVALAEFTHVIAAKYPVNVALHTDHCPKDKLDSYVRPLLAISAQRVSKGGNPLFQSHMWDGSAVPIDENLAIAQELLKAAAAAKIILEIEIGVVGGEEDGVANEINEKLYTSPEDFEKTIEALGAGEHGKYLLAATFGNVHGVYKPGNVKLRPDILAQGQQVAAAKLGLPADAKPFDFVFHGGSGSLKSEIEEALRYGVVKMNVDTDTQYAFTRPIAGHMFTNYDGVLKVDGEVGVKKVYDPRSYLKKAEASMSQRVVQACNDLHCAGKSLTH
GDH-TPI counter – GDH-TPI coupled enzyme inhibition counter-screen. GDH-TPI coupled enzyme counterscreen, NADH absorbance. inhibition, % at 4.8 µM. hit rate 1.2% among 360,000;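 also: 0% = DMSO wells and 100% = wells lacking the enzyme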
BH1578 lux ind – induces V. cholerae light production without autoinducers. activation, % at 18.7 µM. V. cholerae BH1578 lux reporter, luminescence, 6 h. hit rate 0.16% among 350,000; in the data active = activation mostly above about 9.7%, no sharp cut-off
CCHF vOTU inh-1 – blocks the CCHF virus ovarian tumor domain protease; CCHFV vOTU protease, Pep-AMC fluorescence; inhibition, % at 11.5 µM; hit rate 0.55% among 370,000; also: 0% = vehicle wells with enzyme and 100% = no enzyme wells
CCHF vOTU inh-2 – CCHFV vOTU protease inhibition, confirmation. shares compounds with CCHF vOTU inh-1. Recombinant CCHFV vOTU, Pep-AMC fluorescence. inhibition, % at 11.5 µM. hit rate 17% among 1,900
Active calls of the source: *; i = inactive; / = no result shown. Rule as the data show it, unless noted: active = inhibition above about 30%; inactive = the rest.

SMILES	Mtb FBA inh	GDH-TPI counter	BH1578 lux ind	CCHF vOTU inh-1	CCHF vOTU inh-2
C[C@H](CO)N1C[C@H](C)[C@@H](CN(C)C(=O)NC2CCCC2)Oc2cc(Br)ccc2S1(=O)=O	-0.1	0.5	0.0	30.1*	-9.7
COc1ccc2nc(NC(=O)CCN3C(=S)NC(C)(C)CC3C)sc2c1 (stereo not given)	-0.8	-2.2	i	36.2*	-24.9
Cc1ccc(C(=O)NCCc2cccs2)cc1	1.4	13.2	-0.4	-16.9	/
CC(=O)Oc1ccc(-c2csc(Nc3ccccn3)n2)cc1	-3.8	8.0	i	42.1*	-1.9
CCN(CC)c1ccc2nc3ccccc3[n+](CC)c2c1	-2.6	14.4	0.8	/	/
CCCCCCCCN1C(=O)[C@@H](CC(=O)NCCC(C)C)C[C@@]2(C(=O)OC)C1=C[C@H](COCc1ccccc1)O[C@@H]2C	/	/	/	30.3*	10.0
Cc1nc2c(C(=O)NCCC(C)C)c[nH]n2c(=O)c1Cc1ccccc1F	16.0	10.5	i	40.7*	12.1
COc1ccc(C(=O)NCC(=O)OCC(=O)N2N=C(c3ccc(Cl)cc3)CC2c2ccco2)cc1OC (stereo not given)	1.0	6.1	-0.2	16.8	/
COc1ccccc1NC(=O)CN1CCN(c2ccccc2OC)CC1	2.7	8.6	i	-3.1	/
CCOC(=O)c1c2c(n(Cc3ccccc3)c1C)C(=O)C(=O)c1ccccc1-2	-3.6	0.0	i	102.3*	102.2*
COc1ccc(-n2ccnc(SCC(=O)NCc3ccc(C)cc3)c2=O)cc1Cl	5.5	9.4	-0.8	-13.7	/
Fc1ccc(-c2nnc(Cc3ccc(Cl)cc3)o2)cc1	1.2	3.4	0.1	30.5*	-15.0
Cc1ccc(NC(=O)CN(C)C(=O)CNC(=O)c2cccs2)cc1	1.5	-4.3	4.3	-11.3	/
O=C(O)CC1S/C(=N/N=C/c2ccc(-c3ccc(Cl)c([N+](=O)[O-])c3)o2)NC1=O (stereo not given)	-2.1	17.2	i	6.3	/
Cc1nc(SCC(=O)NCC2CCCO2)c2oc3ccccc3c2n1 (stereo not given)	-0.1	10.2	-1.8	-6.9	/
CN(CC(=O)Nc1ccc(F)cc1)C(=O)CSc1nncs1	3.6	11.0	-0.7	-6.1	/
COc1ccc(OCc2cc(C(=O)NC3CCOC(C)(C)C3)no2)c2ccccc12 (stereo not given)	6.8	6.5	-0.2	43.1*	21.8
CCCCCCCCN1C(=O)[C@H](CC(=O)NCc2ccc(C)o2)C[C@@]2(C(=O)OC)CC(C)(C)CC=C12	/	/	/	30.3*	7.3
O=C(Cn1cnc2ccccc2c1=O)NCCC(=O)Nc1ccc(F)cc1	0.0	17.8	i	55.9*	-15.5
NC(=O)C1(N2CCCCC2)CCN(C2CC(=O)NC2=O)CC1 (stereo not given)	-1.3	-3.1	-0.6	31.4*	-5.9
COc1ccc2nc(NC(=O)CSC(C)C(=O)Nc3cc(C)on3)sc2c1 (stereo not given)	1.1	-10.8	i	-2.0	/
CC(=O)c1c(C)[nH]c(C(=O)OCC(=O)Nc2ccc([N+](=O)[O-])cc2Cl)c1C	2.5	5.0	-0.3	-4.3	/
CN1CCN(c2ccc(Cl)cc2NS(=O)(=O)c2ccccc2Cl)CC1	-2.5	-2.8	i	-8.4	/
CCN(CC)CCN1C(=O)C2C(C(=O)Nc3cc(C)cc(C)c3)C3C=CC2(O3)C1C(=O)NC1CCCCC1 (stereo not given)	-2.9	1.9	i	-13.8	/
O=C(c1ccccc1Cl)c1c(O)c2ccccc2oc1=O	-0.6	10.3	i	8.5	/
SMILES	Mtb FBA inh	GDH-TPI counter	BH1578 lux ind	CCHF vOTU inh-1	CCHF vOTU inh-2
Cc1cc(F)ccc1-c1cc(C(=O)N2CCN(c3ccncc3)CC2)[nH]n1	-1.7	0.9	i	3.3	/
CCCCCCCCN1C(=O)[C@@H](CC(=O)NCCCOC)C[C@@]2(C(=O)OC)C1=C[C@H](C(C)(C)C)O[C@@H]2C	/	/	/	36.3*	11.9
C[N+]1(CC(=O)OCCCc2ccccc2)CCCC1	0.4	1.6	-0.2	6.2	/
Cn1c(SCC(=O)N(C2CCCCC2)C2CCCCC2)nnc1-c1cccs1	-1.9	-5.3	-1.5	-14.3	/
COc1ccc(/C=N/N=C2/NC(=O)C(CC(=O)O)S2)cc1OCc1ccc(Cl)cc1 (stereo not given)	-4.2	56.8*	0.6	30.9*	-0.8
CCOC(=O)c1c(NC(=O)COC(=O)Cn2cnc3ccccc32)sc2c1CCC(C)C2 (stereo not given)	0.7	12.2	-0.2	46.7*	8.8
CC(C)(C)CC(C)(C)NC(=O)Nc1cccc([N+](=O)[O-])c1	-2.5	-15.6	i	38.9*	-12.4
Cc1[nH]c2ccccc2c1-c1nc2ccccc2[nH]1	14.4	11.2	i	6.1	/
NC(=O)C1CCN(C(=O)c2ccc(NS(=O)(=O)/C=C/c3ccccc3)cc2)CC1	2.5	13.3	i	-1.2	/
O=C(NCc1nnc(SCc2ccc(F)cc2)n1-c1ccc(F)cc1)C12CC3CC(CC(C3)C1)C2	-1.6	-6.2	i	34.3*	-9.3
O=C(Nc1cc([N+](=O)[O-])ccc1O)NC1CCS(=O)(=O)C1 (stereo not given)	-8.6	1.8	-1.1	35.8*	-6.0
Cc1nnc(Sc2cc(NCCCO)c([N+](=O)[O-])c3nonc23)s1	-8.8	0.6	-0.5	30.9*	8.6
O=C1c2ccccc2C(=O)c2c(/C=C/N3CCCCC3)ccnc21	-3.2	2.3	i	29.8*	52.1*
O=C(c1ccccc1)N1CCC(Oc2cccnc2)CC1	/	/	/	-5.1	/
O=C(CN(Cc1ccco1)C(=O)CCC(=O)Nc1ccccn1)NCc1ccccc1	1.6	7.7	-0.4	18.1	/
CC(C)CN(CC(C)C)C(=O)CSc1nc2cccnc2n1C	/	/	/	-8.9	/
CCCCCCN1C[C@H](O)[C@@H](n2cc(-c3ccc(F)cc3)nn2)C[C@@H]1c1ccccc1	-1.5	1.9	-0.6	33.3*	-8.6
COc1ccc(S(=O)(=O)NCCc2cn3nc(C)c(C)nc3n2)cc1C	22.4	9.6	-2.6	-60.1	/
COc1cccc(CNC(=O)CSCc2cnn(-c3ccccc3)c2-n2cccc2)c1	3.4	5.7	-0.4	36.4*	7.0
Cn1c(=O)c2c(ncn2CC(=O)OCC(=O)c2ccc(Br)cc2)n(C)c1=O	-2.9	-1.3	i	32.3*	-6.1
Cc1cccc(NC(=O)c2ncn3c2C(=O)NC[C@@H]3C)c1	-3.1	-5.2	-1.0	4.6	/
O=S1(=O)CCN(CCCCc2ccccc2)CC1	-1.2	9.7	5.0	-14.2	/
COc1ccc(S(=O)(=O)N(C)C[C@@H]2Oc3cc(C#CC4CCCCC4)ccc3S(=O)(=O)N([C@@H](C)CO)C[C@@H]2C)cc1	2.1	16.5	2.4	31.5*	-8.4
CCCC(=O)N1CCCC1(C)C(=O)Nc1cc(OC)ccc1OC (stereo not given)	-1.0	10.7	i	-3.4	/
NC(=S)c1cc2cc(Br)ccc2oc1=O	-0.8	4.7	i	0.2	/
CCCCCCCCN1C(=O)[C@H](CC(=O)NCCCOCCCC)C[C@@]2(C(=O)OC)CC(C)(C)CC=C12	/	/	/	22.0	/
CC1(Cc2ccccc2OC(F)(F)F)C(=O)Nc2ccc(OC(F)(F)F)cc21 (stereo not given)	-0.7	-2.7	i	32.9*	10.3
COc1cc(CNC(=O)Nc2nc(C(N)Cc3ccc(C(F)(F)F)cc3)cs2)cc(OC)c1OC (stereo not given)	-0.2	9.8	-0.5	30.6*	-19.4
